High-throughput results as filed in PubChem BioAssay.
TDP1 cell CPT: qHTS for Inhibitors of human tyrosyl-DNA phosphodiesterase 1 (TDP1): qHTS in cells in presence of CPT | AID 686979, 2013 | 420,000 compounds, 12% hits | Potency, µM (doses to about 46.2 µM), for the others: at the highest dose activity change, negative = growth inhibition, most hits filed as inhibitors | chicken DT40 Tdp1-/-;hTDP1 cells + 20 nM CPT, ATP luminescence, 48 h; note: nearly all actives have a fitted effect of over 55% in size
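Chicken DT40 Tdp1-/- cells stably complemented with human TDP1 were seeded at 400 cells/well in medium containing 20 nM camptothecin, exposed to pin-transferred compounds, and grown at 37 °C for at least 48 hr. Viability was read as ATP luminescence.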
RORg inh: qHTS for inhibitors of ROR gamma transcriptional activity. Nuclear receptor ROR-gamma (Mus musculus), P51450. Drosophila S2 Gal4-RORgamma UAS-luciferase reporter, 20 h. Potency, µM (top dose mostly 53.6 µM), inactives show top-dose activity change, negative = inhibition, most hits filed as inhibitors. 310,000 compounds, 5.4% hits. AID 2551, 2010; note: nearly all actives have a fitted effect of over 60% in size
Target sequence (P51450 whole entry, looked up, the tested form may be a part): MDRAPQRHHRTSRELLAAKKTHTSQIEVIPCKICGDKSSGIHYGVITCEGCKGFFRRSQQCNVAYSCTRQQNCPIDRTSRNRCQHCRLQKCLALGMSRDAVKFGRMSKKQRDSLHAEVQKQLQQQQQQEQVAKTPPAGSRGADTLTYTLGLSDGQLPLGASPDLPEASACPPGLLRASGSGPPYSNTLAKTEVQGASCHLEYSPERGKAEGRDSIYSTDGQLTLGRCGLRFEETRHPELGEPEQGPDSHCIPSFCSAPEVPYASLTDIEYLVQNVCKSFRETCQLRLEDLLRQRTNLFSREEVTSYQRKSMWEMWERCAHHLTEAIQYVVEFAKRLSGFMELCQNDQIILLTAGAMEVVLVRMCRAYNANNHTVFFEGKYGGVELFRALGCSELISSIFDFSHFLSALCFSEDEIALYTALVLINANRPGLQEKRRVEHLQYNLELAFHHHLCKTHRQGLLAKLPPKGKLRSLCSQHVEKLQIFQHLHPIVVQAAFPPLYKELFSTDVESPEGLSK
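Drosophila Schneider cells stably carrying a metallothionein-driven Gal4 DBD–ROR gamma fusion and a UAS-Photinus luciferase reporter were exposed to compound for 1 hr, then induced with copper sulfate (700 uM final) for 20 hr at ambient temperature before luminescence reading.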
VP16 counter: VP16 counterscreen qHTS for inhibitors of ROR gamma transcriptional activity; Drosophila S2 Gal4-VP16 UAS-luciferase, luminescence, 20 h; Potency, µM (highest dose often 53.6 µM), for the others: at the highest dose activity, negative = inhibition, actives largely listed as inhibitors; 310,000 compounds, 3.5% hits; AID 2546, 2010;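 note: Gal4-VP16 expression switched on by copper sulfate through the metallothionein promoter; nearly all actives have a fitted effect of over 50% in size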
DT40 TDP1 no CPT: qHTS for Inhibitors of human tyrosyl-DNA phosphodiesterase 1 (TDP1): qHTS in cells in absence of CPT | DT40 Tdp1-/- hTDP1 cells, no CPT, ATP luminescence, 48 h | Potency, µM (doses to about 46.2 µM), for inactives: top-dose activity change, negative = growth inhibition, most hits filed as inhibitors | 420,000 compounds, 15% hits | AID 686978, 2013; note: nearly all actives have a fitted effect of over 55% in size
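Cells were dispensed at 400 per well, compounds added by pin tool, plates incubated ≥48 hr at 37 °C, then CellTiter-Glo added for 30 min at room temperature before luminescence reading. Line: DT40 Tdp1-/- complemented with hTDP1; camptothecin omitted.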
TDP1 inh: qHTS Assay for Inhibitors of Tyrosyl-DNA Phosphodiesterase (TDP1) | Tyrosyl-DNA phosphodiesterase 1 (Homo sapiens), Q9NUW8 | recombinant TDP1, AlphaScreen DNA substrate cleavage | Potency, µM (doses to about 130 µM), for inactives: at the top dose activity change, negative = inhibition, actives largely listed as inhibitors | 350,000 compounds, 0.28% hits | AID 485290, 2010; note: nearly all actives have a fitted effect of over 40% in size
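Compounds were preincubated with Tdp1 (1 nM final) for 15 min at room temperature before substrate (15 nM final) started a 5 min reaction; beads (10 ug/ml final) were then added for 10 min before AlphaScreen detection.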
An asterisk follows results filed as active; [ ] = remark or other dose. An excerpt weighted towards active compounds, which were near 19% of everything screened. Calls come from the whole dose curve; as a rule, active = well fitted curve in the direction sought with a large enough effect; inconclusive = small, poorly fitted or top-dose-only effect, or another doubt; inactive = no such curve, though single readings can be large; an effect the other way counts as inactive or inconclusive. % is set by controls: 0 for no effect and ±100 for the full control effect; potency is the fitted concentration of half-maximal effect.

For CC(=O)[C@@]1(O)C(C)CC2C3C=C(C)C4=Cc5c(cnn5-c5ccccc5)C[C@]4(C)C3C(O)C[C@@]21C (stereo not given in full) the results were TDP1 cell CPT 4.61µM*, RORg inh -17.4%, VP16 counter -26.3%, DT40 TDP1 no CPT 5.17µM* and TDP1 inh 6.2%.
CSCC[C@H](CO)NC(=O)[C@H]1O[C@@H](n2cnc3c(N)ncnc32)[C@H](O)[C@@H]1O was read as TDP1 cell CPT -11.9% and DT40 TDP1 no CPT -9.0%.
Screening COc1cc(NC(=S)NC(=O)c2ccc(C(C)(C)C)cc2)ccc1NC(=O)c1cccs1 returned TDP1 cell CPT inconclusive, RORg inh 3.16µM*, VP16 counter 3.55µM*, DT40 TDP1 no CPT 18.4µM* and TDP1 inh 4.6%.
For O=C(C1CCCN(S(=O)(=O)c2cccc3cccnc23)C1)N1CCc2ccccc21 (stereo not given) the results were TDP1 cell CPT 23.1µM*, RORg inh 12.3%, VP16 counter -3.9%, DT40 TDP1 no CPT 16.4µM* and TDP1 inh 5.2%.
CCN(C(=O)CSc1nnc(Nc2ccccc2)s1)C1CCS(=O)(=O)C1 (stereo not given) was read as TDP1 cell CPT -3.1%, RORg inh 14.1%, VP16 counter -15.5%, DT40 TDP1 no CPT 1.0% and TDP1 inh 5.0%.
Screening CCCCCCn1c(=O)n2n(c1=O)C[C@]1(OC(=O)NCc3ccccc3)CN(S(=O)(=O)c3ccc(C)cc3)C[C@]1(O)C2 returned TDP1 cell CPT inconclusive and DT40 TDP1 no CPT 14.6µM*.
CC(C)NC(=O)COc1ccc(OCc2ccccc2)cc1 was read as TDP1 cell CPT inconclusive, RORg inh 27.9%, VP16 counter -16.9%, DT40 TDP1 no CPT 29.1µM* and TDP1 inh -1.2%.
For Fc1ccccc1NC(=S)NC1CCCC1 the results were TDP1 cell CPT inconclusive, RORg inh 11.2µM*, VP16 counter inconclusive, DT40 TDP1 no CPT 23.1µM* and TDP1 inh 1.0%.
For Cn1cccc1CC(=O)N/N=C/c1cc([N+](=O)[O-])ccc1Cl the results were TDP1 cell CPT 16.3%, RORg inh 16.6%, VP16 counter 0.0%, DT40 TDP1 no CPT -8.9% and TDP1 inh 0.0%.
`Cc1cc(N2CCC(N(C)C3CCCC3)CC2)nc2cc(O)ccc12` gave TDP1 cell CPT inconclusive, RORg inh -34.6%, VP16 counter -0.7%, DT40 TDP1 no CPT 18.4µM* and TDP1 inh 7.6%.
For Cn1c2ccccc2c(=O)c2ccc(Cl)cc21 the results were TDP1 cell CPT -3.5% and DT40 TDP1 no CPT -29.4%.
CC1CC(NNC(=O)c2ccccc2)=Nc2ccccc2N1C (stereo not given) was read as TDP1 cell CPT 0.2%, RORg inh 1.78µM*, VP16 counter 5.01µM*, DT40 TDP1 no CPT 11.4% and TDP1 inh 3.8%.
COc1ccc(C/C(N)=N/n2cnnc2)cc1 was read as TDP1 cell CPT -2.5%, RORg inh -15.0%, VP16 counter 0.4%, DT40 TDP1 no CPT -12.4% and TDP1 inh 1.9%.
`O=S(=O)(NC1CC1)c1ccc(S(=O)(=O)N2CCCc3ccccc32)cc1` gave TDP1 cell CPT inconclusive, RORg inh inconclusive, VP16 counter inconclusive, DT40 TDP1 no CPT inconclusive and TDP1 inh 3.0%.
`O=C(c1ccc(F)cc1)N1CCc2c([nH]c3ccccc23)C1c1ccc(Cl)cc1` (stereo not given) gave TDP1 cell CPT inconclusive, DT40 TDP1 no CPT inconclusive and TDP1 inh 5.4%.
`O=C(Nc1nnc(C2CC2)s1)c1ccc(Cl)c(S(=O)(=O)N2CCc3ccccc3C2)c1` gave TDP1 cell CPT 1.1%, RORg inh inconclusive, VP16 counter inconclusive, DT40 TDP1 no CPT -16.7% and TDP1 inh 5.4%.
For CCCN1C(=O)C(Cc2nc3ccccc3c(=O)n2C)c2ccccc21 (stereo not given) the results were TDP1 cell CPT inconclusive, RORg inh 7.8%, VP16 counter -0.7%, DT40 TDP1 no CPT inconclusive and TDP1 inh 0.0%.
